# The full list was thinned out, with hits kept by preference.
# ERp5 inh – inhibitors of human ERp5; inhibition, % at 9.99 µM; Q15084; ERp5 insulin aggregation, absorbance 650 nm, 90 min; 0.05% of 350,000 active;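 active means mean replicate inhibition above about 25%, with every replicate also reaching it, limit read from the data, passing the limit was not always enough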
# PglD DTNB – PglD (C. jejuni) enzyme inhibition. 0.098% of 360,000 active. inhibition, % at 12.5 µM. purified PglD enzyme, DTNB colorimetric CoA detection; in the data active means inhibition above about 16%, passing the limit was not always enough
# CendR NRP1 mod – NRP-1/CendR interaction modulation; O14786; 0.85% of 360,000 active; AID 602438; FAM-RPARPAR peptide binding to NRP-1, fluorescence polarization; inhibition, % at 25 µM;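 active means inhibition or corrected inhibition above about 18%, plus a signal ratio from 0.5 to 1.5, limit read from the data, passing the limit was not always enough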
# ARNT TACC3 PPI – ARNT/TACC3 interaction disruption | 0.66% of 390,000 active | AID 623870 | inhibition, % at 9.99 µM | AlphaScreen His-ARNT PAS-B/GST-TACC3 binding, luminescence; TACC3 fragment carries E629A point mutation;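 active means mean inhibition of replicates at least 50% and at least half of replicates each reaching 50%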
# ALR inh – inhibitors of human sulfhydryl oxidase ALR | AID 485317 | purified ALR, DTT oxidation, H2O2 HRP-luminol luminescence | P55789 | 3.8% of 290,000 active | inhibition, % (test concentration not listed);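 active means mean replicate inhibition above about 79%, with every replicate also reaching it, limit read from the data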
# PDI turbidity – PDI (human) enzyme inhibition. PDI insulin aggregation turbidity, A650, 90 min. inhibition, % at 10 µM. AID 588391. P07237. 0.052% of 350,000 active;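 active means mean inhibition across replicates of 30% or more, whatever share of single replicates reach that level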
# Target sequence (P07237 whole entry, looked up): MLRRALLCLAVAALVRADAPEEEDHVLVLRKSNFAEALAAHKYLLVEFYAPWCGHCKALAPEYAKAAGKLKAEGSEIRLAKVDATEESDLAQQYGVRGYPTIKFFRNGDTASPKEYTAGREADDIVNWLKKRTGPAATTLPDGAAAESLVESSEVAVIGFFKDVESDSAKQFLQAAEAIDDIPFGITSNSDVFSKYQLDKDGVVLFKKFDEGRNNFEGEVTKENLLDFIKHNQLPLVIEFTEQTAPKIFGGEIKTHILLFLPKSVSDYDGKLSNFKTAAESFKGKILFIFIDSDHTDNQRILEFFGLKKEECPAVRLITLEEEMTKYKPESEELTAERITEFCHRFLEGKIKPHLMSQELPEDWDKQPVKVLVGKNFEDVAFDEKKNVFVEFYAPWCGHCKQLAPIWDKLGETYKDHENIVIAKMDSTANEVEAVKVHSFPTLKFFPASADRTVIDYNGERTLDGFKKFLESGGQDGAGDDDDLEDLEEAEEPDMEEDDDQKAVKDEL
# Numbers stand for hits; 0 = inactive; ? = inconclusive; - = not tested or not shown.
SMILES,ERp5 inh,PglD DTNB,CendR NRP1 mod,ARNT TACC3 PPI,ALR inh,PDI turbidity
Cc1cc(C(=O)Nc2cccc3c2O[C@H](CN(C)C(=O)Nc2ccc(F)cc2)[C@H](C)CN([C@@H](C)CO)C3=O)n(C)n1,0,0,-,0,-,-
COc1cc(/C=N/NC(=O)NC2CCCCC2)ccc1O,0,0,0,0,99,0
CSc1ccc(NC(=O)CSc2nc3[nH]c(=O)cc(O)c3s2)cc1,0,0,0,0,99,0
Cc1noc(C)c1S(=O)(=O)N(C)C[C@@H]1Oc2ccc(NS(=O)(=O)c3ccc(Cl)cc3)cc2C(=O)N([C@H](C)CO)C[C@@H]1C,0,0,-,0,-,-
Cn1cccc1/C=C1\SC(=Nc2ccc(O)cc2)NC1=O,0,-,0,0,99,0
COc1ccc(S(=O)(=O)Nc2nc3ccccc3nc2Nc2cccc(C(=O)O)c2)cc1,0,0,0,0,98,0
O=C(C[C@@H]1CC[C@@H](NC(=O)Cc2cccnc2)[C@H](CO)O1)Nc1ccccc1,0,-,-,-,-,-
O=C(NC1=NCCS1)c1cc(-c2ccc(F)cc2)nc2ccccc12,0,-,0,0,0,0
COC(=O)c1cn(NC(=O)c2cc([N+](=O)[O-])ccc2F)c(=O)c2ccccc12,?,-,0,0,96,0
CCC(=O)Nc1ccc2c(c1)OC[C@@H](C)N(Cc1ccccc1OC)C[C@@H](C)[C@@H](OC)CN(C)C2=O,0,0,-,0,-,-
COc1ccc(CCN=C(N)NS(=O)(=O)c2cccs2)cc1OC,0,0,20,0,0,0
C#CCOCCOCCOCCNc1nc(N2CCN(C(=O)CCCCCCCCCCNC(=O)[C@@H](CCSC)n3cc(CCO)nn3)CC2)nc(N2CCN(C(=O)CCCCCCCCCCNC(=O)[C@H](CCCN=C(N)N)n3cc(C[C@@H](C)CC)nn3)CC2)n1,-,0,20.9,0,0,0
COc1cccc(S(=O)(=O)N[C@H]2CC[C@H](CCn3cc(-c4ccccc4)nn3)O[C@H]2CO)c1,0,0,-,0,-,-
CC(=O)NS(=O)(=O)c1ccc(NC(=O)/C=C/c2cn(-c3ccccc3)nc2-c2ccccc2)cc1,0,0,0,0,98,0
CC(C)(C)n1cnc2cc(NS(=O)(=O)c3ccccc3)ccc21,-,0,23,0,0,0
C[C@H]1CN([C@@H](C)CO)C(=O)c2cc(C#CCc3ccccc3)cnc2O[C@@H]1CN(C)CC1CCCC1,0,0,-,0,-,-
CC(=O)N(C)C[C@H]1[C@H](c2ccc(-c3ccc(F)cc3)cc2)[C@@H](CO)N1C(C)=O,0,0,-,0,-,-
O=C(C[C@H]1CC[C@@H]2[C@H](COC[C@H](O)CN2CC2CCCCC2)O1)NCC1CC1,0,0,-,0,-,-
COc1cc(/C=N/NC(=S)Nc2cccc(C(=O)O)c2)ccc1O,0,0,0,0,99.0,0
C=CCn1c(N)cc(=O)nc1SCC(=O)Nc1ccccc1,-,-,0,0,-,0
CNC(=O)C[C@H]1CC[C@H]2[C@H](COc3ccc(NC(=O)c4ccc(OC)cc4)cc3C(=O)N2C)O1,0,0,-,0,-,-
COc1ccc(CN2C(=O)c3cccnc3C2=O)cc1S(=O)(=O)NCc1ccc(C)cc1,0,0,0,0,0,0
COCCNC(=O)C[C@H]1C[C@@H]2c3cc(NC(=O)NC4CCCCC4)ccc3O[C@@H]2[C@@H](CO)O1,0,0,-,0,-,-
COc1ccccc1CNc1cc(C)ccc1C,0,0,0,0,83,0
O=C(CSc1ccc(-c2ccc(F)cc2)nn1)NCc1ccco1,-,-,0,0,0,0
SMILES,ERp5 inh,PglD DTNB,CendR NRP1 mod,ARNT TACC3 PPI,ALR inh,PDI turbidity
CN1CCCC1CCNc1ccc2sc3ccccc3c(=O)c2c1 (centres undefined),0,0,0,0,97.8,0
C=CCNC(=O)/C(C#N)=C/c1c(C)nn(-c2ccccc2)c1Cl,0,0,0,-,96.2,0
CCCNC(=O)C[C@H]1CC[C@H]2[C@@H](COC[C@@H](O)CN2Cc2ccccc2F)O1,0,0,-,0,-,-
Cc1ccc(S(=O)(=O)N2C[C@H]3[C@H]4C(=O)N(c5ccccc5)C(=O)[C@H]4CC(=O)[C@H]3[C@@H]2c2cccc3ccccc23)cc1,0,0,0,-,-,-
CC1CCN(C(=O)C2CCC(CNS(=O)(=O)c3cccc4cccnc34)CC2)CC1 (centres undefined),0,0,0,0,0,0
O=C(C[C@H]1C[C@@H]2c3cc(NS(=O)(=O)c4ccc(F)cc4)ccc3O[C@@H]2[C@H](CO)O1)NCc1cc(F)ccc1F,0,0,-,0,-,-

# High-throughput results (PubChem BioAssay)
